# Experimental data as given in the supplement of paper PMC12282887.
# ± gives the standard deviation of the averaged measurements.
# Legend:
# Assay in all cases: promoter activity interaction Z-score (Lux/OD deviation from empty-vector control); higher = stronger promoter induction by the compound
# [1] = system: E. coli BW25113 acrABp lux reporter
# Method in brief: (§1)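 In 384-well plates, 40 µl LB Lennox cultures of E. coli BW25113 with low-copy luxCDABE promoter reporters grew at 37°C. Optical density at 600 nm and light output were recorded every 30 min for 12 h, with windows of 0–8 h for wild type and 1–9 h for deletion strains, and wells under 10% of the median growth value were left out. Each value is a Z-transformed residual of growth-normalised luminescence fitted against a control.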
# [2] = system: E. coli BW25113 micFp lux reporter
# Method in brief: as §1
# [3] = system: E. coli BW25113 ompFp lux reporter
# Method in brief: as §1
# [4] = system: E. coli BW25113 robp lux reporter
# Method in brief: as §1
# [5] = system: E. coli BW25113 soxSp lux reporter
# Method in brief: as §1
# [6] = system: E. coli BW25113 tolCp lux reporter
# Method in brief: as §1
# [7] = 7 µg/ml, genetic background: wild type
# [8] = 7 µg/ml, genetic background: ΔmarA
# [9] = 7 µg/ml, genetic background: Δrob
# [10] = 7 µg/ml, genetic background: ΔsoxS
# [11] = 14 µg/ml, genetic background: wild type
# [12] = 14 µg/ml, genetic background: ΔmarA
# [13] = 14 µg/ml, genetic background: Δrob
# [14] = 14 µg/ml, genetic background: ΔsoxS
# [15] = 28 µg/ml, genetic background: wild type
# [16] = 28 µg/ml, genetic background: ΔmarA
# [17] = 28 µg/ml, genetic background: Δrob
# [18] = 28 µg/ml, genetic background: ΔsoxS
# [19] = 56.1 µg/ml, genetic background: wild type
# [20] = 56.1 µg/ml, genetic background: ΔmarA
# [21] = 56.1 µg/ml, genetic background: Δrob
# [22] = 56.1 µg/ml, genetic background: ΔsoxS
smiles,measurement,setting,value
COc1cc(NS(=O)(=O)c2ccc(N)cc2)ncn1 [Sulfamonomethoxine],promoter activity interaction Z-score,[1]; [7],-0.0629 ± 0.12
same,promoter activity interaction Z-score,[1]; [8],-0.0827 ± 0.19
same,promoter activity interaction Z-score,[1]; [9],-0.194 ± 0.069
same,promoter activity interaction Z-score,[1]; [10],-0.131 ± 0.45
same,promoter activity interaction Z-score,[1]; [11],-0.0954 ± 0.051
same,promoter activity interaction Z-score,[1]; [12],0.444 ± 0.69
same,promoter activity interaction Z-score,[1]; [13],0.0478 ± 0.2
same,promoter activity interaction Z-score,[1]; [14],-0.102 ± 0.4
same,promoter activity interaction Z-score,[1]; [15],0.289 ± 0.03
same,promoter activity interaction Z-score,[1]; [16],0.686 ± 0.39
same,promoter activity interaction Z-score,[1]; [17],0.139 ± 0.014
same,promoter activity interaction Z-score,[1]; [18],-0.0503 ± 0.27
same,promoter activity interaction Z-score,[1]; [19],0.594 ± 0.059
same,promoter activity interaction Z-score,[1]; [20],1.43 ± 0.56
same,promoter activity interaction Z-score,[1]; [21],1.32 ± 0.6
same,promoter activity interaction Z-score,[1]; [22],0.654 ± 0.63
same,promoter activity interaction Z-score,[2]; [7],-0.11 ± 0.081
same,promoter activity interaction Z-score,[2]; [8],-0.104 ± 0.066
same,promoter activity interaction Z-score,[2]; [9],0.00985 ± 0.087
same,promoter activity interaction Z-score,[2]; [10],-0.0124 ± 0.09
same,promoter activity interaction Z-score,[2]; [11],0.129 ± 0.024
same,promoter activity interaction Z-score,[2]; [12],-0.112 ± 0.13
same,promoter activity interaction Z-score,[2]; [13],-0.0554 ± 0.081
same,promoter activity interaction Z-score,[2]; [14],0.0346 ± 0.00076
same,promoter activity interaction Z-score,[2]; [15],-0.113 ± 0.28
same,promoter activity interaction Z-score,[2]; [16],0.0381 ± 0.13
same,promoter activity interaction Z-score,[2]; [17],-0.0788 ± 0.15
same,promoter activity interaction Z-score,[2]; [18],-0.00695 ± 0.03
same,promoter activity interaction Z-score,[2]; [19],0.345 ± 0.27
same,promoter activity interaction Z-score,[2]; [20],-0.0779 ± 0.035
same,promoter activity interaction Z-score,[2]; [21],0.446 ± 0.3
same,promoter activity interaction Z-score,[2]; [22],0.145 ± 0.15
same,promoter activity interaction Z-score,[3]; [7],0.897 ± 1
same,promoter activity interaction Z-score,[3]; [8],0.44 ± 0.78
same,promoter activity interaction Z-score,[3]; [9],0.229 ± 0.2
same,promoter activity interaction Z-score,[3]; [10],0.152 ± 0.17
same,promoter activity interaction Z-score,[3]; [11],0.907 ± 0.69
same,promoter activity interaction Z-score,[3]; [12],0.36 ± 0.52
same,promoter activity interaction Z-score,[3]; [13],0.708 ± 0.82
same,promoter activity interaction Z-score,[3]; [14],0.102 ± 0.078
same,promoter activity interaction Z-score,[3]; [15],1.05 ± 0.98
same,promoter activity interaction Z-score,[3]; [16],1.11 ± 0.74
same,promoter activity interaction Z-score,[3]; [17],0.731 ± 0.18
same,promoter activity interaction Z-score,[3]; [18],0.341 ± 0.13
same,promoter activity interaction Z-score,[3]; [19],2.04 ± 0.99
same,promoter activity interaction Z-score,[3]; [20],2.09 ± 0.78
same,promoter activity interaction Z-score,[3]; [21],2.95 ± 1.7
same,promoter activity interaction Z-score,[3]; [22],1.94 ± 0.43
same,promoter activity interaction Z-score,[4]; [7],1.09 ± 0.49
same,promoter activity interaction Z-score,[4]; [8],0.0134 ± 0.083
same,promoter activity interaction Z-score,[4]; [9],-0.027 ± 0.51
same,promoter activity interaction Z-score,[4]; [10],-0.114 ± 0.21
same,promoter activity interaction Z-score,[4]; [11],1.2 ± 0.46
same,promoter activity interaction Z-score,[4]; [12],-0.0907 ± 0.34
same,promoter activity interaction Z-score,[4]; [13],0.416 ± 0.81
same,promoter activity interaction Z-score,[4]; [14],-0.326 ± 0.46
same,promoter activity interaction Z-score,[4]; [15],0.911 ± 0.12
same,promoter activity interaction Z-score,[4]; [16],1.16 ± 0.43
same,promoter activity interaction Z-score,[4]; [17],0.643 ± 0.1
same,promoter activity interaction Z-score,[4]; [18],0.227 ± 0.12
same,promoter activity interaction Z-score,[4]; [19],2 ± 0.41
same,promoter activity interaction Z-score,[4]; [20],2.2238 ± 0.0018
same,promoter activity interaction Z-score,[4]; [21],1.45 ± 0.23
same,promoter activity interaction Z-score,[4]; [22],1.99 ± 0.18
same,promoter activity interaction Z-score,[5]; [7],-0.238 ± 0.08
same,promoter activity interaction Z-score,[5]; [8],-0.23 ± 0.096
same,promoter activity interaction Z-score,[5]; [9],-0.34 ± 0.09
same,promoter activity interaction Z-score,[5]; [10],-0.327 ± 0.54
same,promoter activity interaction Z-score,[5]; [11],-0.126 ± 0.13
same,promoter activity interaction Z-score,[5]; [12],-0.374 ± 0.052
same,promoter activity interaction Z-score,[5]; [13],-0.287 ± 0.064
same,promoter activity interaction Z-score,[5]; [14],-0.322 ± 0.51
same,promoter activity interaction Z-score,[5]; [15],-0.403 ± 0.15
same,promoter activity interaction Z-score,[5]; [16],-0.289 ± 0.029
same,promoter activity interaction Z-score,[5]; [17],-0.503 ± 0.07
same,promoter activity interaction Z-score,[5]; [18],-0.224 ± 0.42
same,promoter activity interaction Z-score,[5]; [19],-0.28 ± 0.14
same,promoter activity interaction Z-score,[5]; [20],-0.0803 ± 0.1
same,promoter activity interaction Z-score,[5]; [21],-0.502 ± 0.17
same,promoter activity interaction Z-score,[5]; [22],-0.113 ± 0.36
same,promoter activity interaction Z-score,[6]; [7],-0.23 ± 0.84
same,promoter activity interaction Z-score,[6]; [8],0.608 ± 0.35
same,promoter activity interaction Z-score,[6]; [9],0.27 ± 0.051
same,promoter activity interaction Z-score,[6]; [10],-0.223 ± 1.2
same,promoter activity interaction Z-score,[6]; [11],1.12 ± 0.49
same,promoter activity interaction Z-score,[6]; [12],-0.382 ± 0.79
same,promoter activity interaction Z-score,[6]; [13],-0.826 ± 0.66
same,promoter activity interaction Z-score,[6]; [14],0.183 ± 1.1
same,promoter activity interaction Z-score,[6]; [15],-0.0377 ± 0.24
same,promoter activity interaction Z-score,[6]; [16],1.63 ± 0.99
